Experimental data published in PubChem BioAssay AID624352 (Sanford-Burnham Center for Chemical Genomics, 2012).
Screen size: about 360,000 compounds; about 2,600 (0.72%) were called active. The sample holds actives, similar compounds and a random draw of the others, so the mix is not that of the screen. A number with no mark means an inactive call.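 The calls were made as follows: active = inhibition of the luminescence signal of 40% or more relative to plate controls, in a single-dose primary screen at 18.75 µM; inactive = the rest.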

test: blockers of HIF-2a driven luciferase – luminescence, 786-0 RCC cells, primary screen (AID 624352); details: 786-0 RCC cells HIF-2a reporter, overnight, at 18.8 µM, active compounds read high

For `COCC(C)n1c(C)cc(C(=O)COc2ccc(C)nc2[N+](=O)[O-])c1C` (configuration not stated), which inhibition is on record?
The inhibition was 50.6% (active).

For `O=C(NCCC(=O)N1O[C@@H]2C=C[C@H]1C2)OCC1c2ccccc2-c2ccccc21`, which inhibition is on record?
The inhibition was 3.4%.

For `COC(=O)CCNc1ccc2c(c1)OCCO2`, which inhibition is on record?
Its inhibition is 42% (active).

Which inhibition does the source give for `CC1CCCCN1S(=O)(=O)CCNC(=O)c1ccccc1` (configuration not stated) here?
The inhibition was 2.54%.

For `O=C(Oc1ccc(-c2nc(-c3ccccn3)no2)cc1)c1ccccc1`, which inhibition is on record?
Its inhibition is 42.3% (active).

For `CCCC(=O)N1CCN(c2nnc(-c3ccc(C)cc3)c3ccccc23)CC1`, which inhibition is on record?
Its inhibition is 12.6%.

For `Cc1ccc(N2CC(C(=O)N3CCC4(CC3)CC(=O)c3ccccc3O4)CC2=O)cc1C` (configuration not stated), which inhibition is on record?
The inhibition was 2.59%.

With `C=CCNC(=O)C1CC2c3ccccc3C1c1ccccc12` (configuration not stated) as the molecule, how does the inhibition read?
The inhibition was 15.4%.

Which inhibition does the source give for `N#C/C(=C(\O)C(F)(F)F)c1nnc2n1CCCCC2` here?
The inhibition was 19.1%.

With `CCc1ccc(CNC(=O)C2CCCN(c3nc4ccccc4o3)C2)cc1` (configuration not stated) as the molecule, how does the inhibition read?
The inhibition was 12.9%.

Which inhibition does the source give for `Cc1cccc(OCCC(=O)Nc2cc(S(=O)(=O)N3CCCCC3)ccc2N2CCOCC2)c1` here?
The inhibition was -42.8%.

For `COCCNC(=S)Nc1cc(S(=O)(=O)N2CCOCC2)ccc1N1CCCCC1`, which inhibition is on record?
The inhibition was 11.9%.

Which inhibition does the source give for `CCSc1sc(CC)cc1C=O` here?
Its inhibition is 18.8%.

For `CN(c1ccc2nc3ccccc3c(=O)n2n1)C1CCCCC1`, which inhibition is on record?
Its inhibition is 78.2% (active).

For `COc1cccc(-c2coc3cc4oc(=O)c(CC(=O)O)c(C)c4cc23)c1`, which inhibition is on record?
Its inhibition is -58%.

Which inhibition does the source give for `O=C(CSc1nc2cccc(F)c2c(=O)n1-c1ccccc1)Nc1ccc2c(c1)CCC2` here?
Its inhibition is -5.39%.

With `c1c2c(cc3sc(N4CCCCC4)nc13)OCCO2` as the molecule, how does the inhibition read?
Its inhibition is 70.3% (active).

With `O=C(CN1C(=O)c2ccccc2S1(=O)=O)N1CCc2ccccc21` as the molecule, how does the inhibition read?
The inhibition was 82.3% (active).

Which inhibition does the source give for `Cc1cc(C)cc(N(CC(=O)NCCSCc2ccco2)S(C)(=O)=O)c1` here?
Its inhibition is 15.8%.

With `CCCc1cc(-c2n[nH]c(=S)n2CC)c2ccccc2n1` as the molecule, how does the inhibition read?
Its inhibition is 25.6%.

For `O=C1CCC(C(=O)OCC(=O)Nc2ccc(OC(F)F)cc2)=NN1`, which inhibition is on record?
Its inhibition is -7.05%.

For `C=CCn1c(SCCOc2ccc(OC)cc2)nnc1C(NC(=O)c1ccc(OC)cc1)C(C)C` (configuration not stated), which inhibition is on record?
Its inhibition is 26.4%.

With `COc1ccc([N+](=O)[O-])cc1N(CC(=O)Nc1ccccc1C(=O)N1CCOCC1)S(C)(=O)=O` as the molecule, how does the inhibition read?
The inhibition was 3.69%.

With `CCN(CC)c1ccc(NC(=O)CCc2nnc3ccc(N4CCCCC4)nn23)c(C)c1` as the molecule, how does the inhibition read?
The inhibition was -2.16%.

Which inhibition does the source give for `CCOc1ccc(CN2CCN(Cc3ccc4cc(F)ccc4n3)CC2CCO)cc1` (configuration not stated) here?
The inhibition was 12.7%.

Which inhibition does the source give for `O=C(COC(=O)CN1C(=O)C2CCCCC2C1=O)Nc1ccc(F)c(F)c1F` (configuration not stated) here?
The inhibition was 15.9%.

Which inhibition does the source give for `Cc1nc(N=C(N)N)nc2c(C)cccc12` here?
Its inhibition is 15%.

For `CCOc1ccc(OCC(=O)Nc2c3c(nn2C(C)(C)C)CS(=O)(=O)C3)cc1`, which inhibition is on record?
The inhibition was -1.94%.

Which inhibition does the source give for `CC(=O)Nc1cc(-c2ccccc2N(C)C)cn2c(-c3ccc(F)c(Cl)c3)cnc12` here?
The inhibition was -0.208%.

With `CC[C@@H](C)[C@H](NC(=O)CCc1c(C)c2cc3c4c(oc3c(C)c2oc1=O)CCCC4)C(=O)O` as the molecule, how does the inhibition read?
Its inhibition is 56.9% (active).

For `CCC/C(O)=C1\C(=O)CC(C)(C)CC1=Nc1ccccc1OC`, which inhibition is on record?
The inhibition was 10%.

With `C/C(N)=C(/C#N)C(=O)COC(=O)C1CCN(C(=O)c2ccc(Cl)cc2)CC1` as the molecule, how does the inhibition read?
The inhibition was 8.64%.

Which inhibition does the source give for `C=C(C)C(=O)O[C@H]1C/C(C)=C\C(=O)/C=C(\C)[C@H](O)[C@@H]2OC(=O)C(=C)[C@@H]21` here?
The inhibition was 92.8% (active).

Which inhibition does the source give for `COC(=O)c1ccc(COc2ccc(/C=C/C(=O)c3ccc(OC)c(CSCC(=O)O)c3)cc2OC)cc1` here?
Its inhibition is -5.92%.

With `COc1cccc(CNC(=O)C2CCCN(c3ncnc4c3nc3n4CCCCC3)C2)c1` (configuration not stated) as the molecule, how does the inhibition read?
Its inhibition is 0.819%.

For `COC(=O)c1c(NC(=O)CCCC(=O)O)sc2c1CCCCC2`, which inhibition is on record?
Its inhibition is 50.8% (active).

Which inhibition does the source give for `Cc1ccc(CNC(=O)COc2ccc(S(=O)(=O)NC(C)C)cc2)cc1` here?
Its inhibition is -0.52%.

For `Cc1cc(C)nc(S/C=C/C(=O)c2ccccc2)n1`, which inhibition is on record?
The inhibition was 69.1% (active).

With `CC(=O)OCC1(O)CC23CCC4c5ccoc5CCC4(C)C2CCC1C3` (configuration not stated) as the molecule, how does the inhibition read?
The inhibition was 7.41%.

Which inhibition does the source give for `CCc1c(N=O)c(-c2ccccc2)n(O)[n+]1[O-]` here?
The inhibition was -2.82%.

Which inhibition does the source give for `CCC(=O)N(Cc1cc2ccccc2[nH]c1=O)c1ccc(OC)cc1` here?
Its inhibition is 20.9%.

With `FC(F)(F)c1nnc2c3ccccc3c(Cl)nn12` as the molecule, how does the inhibition read?
Its inhibition is 16.8%.

With `CC(=O)c1cccc(-c2cnc3c(NC=O)cc(-c4ccc(N(C)C)cc4)cn23)c1` as the molecule, how does the inhibition read?
Its inhibition is -15.5%.

Which inhibition does the source give for `CCC(=O)Nc1ccc(C(=O)CSc2nnc(CNc3ccc(Cl)cc3)o2)cc1OC` here?
The inhibition was 14.6%.

Which inhibition does the source give for `Cc1cccc(C(=O)Nc2ccc(C(=O)/C=C/c3cccs3)cc2)c1` here?
Its inhibition is -134%.

Which inhibition does the source give for `S=C(NC1CCCCC1)NN1CCOCC1` here?
Its inhibition is 12.3%.

Which inhibition does the source give for `O=C(/C=C/Sc1ncn[nH]1)c1ccc(Cl)cc1` here?
Its inhibition is 88.1% (active).

Which inhibition does the source give for `Cc1cccc(CS(=O)(=O)c2ncc(Cl)c(C(=O)Nc3ccc(F)cc3)n2)c1` here?
Its inhibition is 86.1% (active).

For `OCCN1CCN(C(=S)c2ccc(-c3ccccc3)cc2)CC1`, which inhibition is on record?
Its inhibition is 88.1% (active).

For `O=C(COc1cccc(F)c1)Oc1ccc(C(=O)c2ccccc2)cc1`, which inhibition is on record?
Its inhibition is -3.52%.

Which inhibition does the source give for `O=C1COc2ccc(C(=O)CSc3ccc(Br)cc3)cc2N1` here?
Its inhibition is -19.3%.

With `CN(C)/C=C(/C(=O)c1ccccc1)S(=O)(=O)c1ccc(Cl)cc1` as the molecule, how does the inhibition read?
Its inhibition is -9.32%.

Which inhibition does the source give for `Cn1c(=O)cc(SCC(=O)N2CCN(C(=O)c3ccco3)CC2)c2ccccc21` here?
The inhibition was -11.7%.

For `O=C(COc1nsnc1N1CCOCC1)Nc1ccccc1Cl`, which inhibition is on record?
The inhibition was -40.8%.

With `Cc1ccc(Cc2cncc(O)c2)cc1S(=O)(=O)O` as the molecule, how does the inhibition read?
The inhibition was 9.79%.

Which inhibition does the source give for `CCN(CC(=O)NC(C)C)C(=O)CCNC(=O)c1ccc(Cl)cc1` here?
Its inhibition is 14.3%.

Which inhibition does the source give for `O=C(CCS(=O)(=O)c1ccccc1)NC1CCCC1` here?
The inhibition was -146%.

Which inhibition does the source give for `Cn1c(=O)n(C)c2cc(CNc3ccc(N4CCOCC4)c(C(=O)O)c3)ccc21` here?
The inhibition was 15.1%.

For `COc1ccc(S(=O)(=O)N2CCN(C(=O)NC3CCCCC3)CC2)cc1`, which inhibition is on record?
The inhibition was 12.4%.

For `Cc1sc2ccccc2c1CNC[C@H]1O[C@@H](n2ccc(=O)[nH]c2=O)[C@H](O)[C@@H]1O`, which inhibition is on record?
The inhibition was 11.7%.

Which inhibition does the source give for `COC(=O)c1sccc1NC(=O)CSc1ccccc1NS(=O)(=O)c1cc(Cl)ccc1Cl` here?
The inhibition was 7.65%.

For `COc1ccc(/C=N/N=C/c2c[nH]c(=O)c(C#N)c2Nc2ccccc2)cc1`, which inhibition is on record?
Its inhibition is 22.7%.
